Screening data: PubChem BioAssay, Sanford-Burnham Center for Chemical Genomics
Hits are enriched below; roughly 28% of the tested compounds scored in any of these assays.
CYP2C19 activ: human CYP2C19 activators, primary screen, biochemical, luminescence; Cytochrome P450 2C19 (Homo sapiens), P33261; recombinant CYP2C19, luciferin-H EGE luminescence; stronger effect = higher value; 0 = fully inhibited enzyme, 1 = untreated enzyme; activation factor at 5 µM; 96,000 tested, under 10 active; AID 1025, 2008;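 active = activation factor of at least 2 at 5 µM in the primary screen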;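 note: 0 = wells with 2.5 mM tranylcypromine and 1 = vehicle-only wells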
CYP2C9 act: human CYP2C9 activators, primary screen, biochemical, luminescence | 96,000 compounds, 1.4% hits | activation factor at 5 µM | recombinant CYP2C9, luciferin-H conversion; stronger effect = higher value; factor 1 = untreated enzyme, 0 = blocked | Cytochrome P450 2C9 (Homo sapiens), P11712;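 active = activation factor of 2 or more for CYP2C9 at a 5 µM dose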;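 note: 0 = sulfaphenazole-blocked wells and 1 = vehicle-only wells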
CYP2C9 inh: blockers of cytochrome P450 2C9 activity – biochemical, luminescence, ADME assay, primary screen. CYP2C9 Supersomes, luciferin-H conversion. inhibition, % at 5 µM. 96,000 compounds, 20% hits;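 active = blocking of liver enzyme CYP2C9 beyond about 50% at 5 µM, limit read from the data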
CYP2C19 inh: blockers of cytochrome P450 2C19 activity – biochemical, luminescence, ADME assay, primary screen; P33261; CYP2C19 Supersomes, luciferin-H EGE luminescence, 30 min; inhibition, % at 5 µM; 96,000 compounds, 21% hits; AID 778, 2007;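 active = CYP2C19 inhibition above a set limit at 5 µM in the primary screen, cut at about 50% in these data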;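 note: plate controls were negative control wells for no effect and 2.5 mM tranylcypromine positive control for full effect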
PTK2B oligo ant: antagonists of Pyk2 self-association, primary screen, Q293 cells, FERM NanoBiT luminescence, HTS. 99,000 compounds, 0.83% hits. z-score (the deposit names both 25 µM and 10 µM). Protein-tyrosine kinase 2-beta (Homo sapiens), Q14289. stronger effect = lower value;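 active = Z-score of -3 or lower, scaled per plate to the spread of control and sample wells; inactive = z-score above -3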;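 note: negative z-score means lost luminescence so less FERM oligomerization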
* marks the source's active call; other numbers are inactive results.

For CCN(CC)c1nc2c(s1)C(=O)CC(C)(C)C2 the results were CYP2C19 activ 0.5, CYP2C9 act 1, CYP2C9 inh -4.5, CYP2C19 inh 48.1 and PTK2B oligo ant -0.22.
O=C(NC1CC1)c1sccc1-n1cccc1 was read as CYP2C19 activ 0.8, CYP2C9 act 0.5, CYP2C9 inh 46.8, CYP2C19 inh 15.4 and PTK2B oligo ant 0.52.
`Cc1cc(C)nc(N(C#N)CCOc2ccccc2)n1` gave CYP2C19 activ 0.6, CYP2C9 act 1.5, CYP2C9 inh -51.7, CYP2C19 inh 44.2 and PTK2B oligo ant -2.74.
Screening Cc1onc(-c2c(Cl)cccc2Cl)c1C(=O)N1CCc2ccccc2C1 returned CYP2C19 activ 0.2, CYP2C9 act 0.3, CYP2C9 inh 72.8*, CYP2C19 inh 76.9* and PTK2B oligo ant 0.43.
Screening CCOC(=O)CC(=O)CSc1nc(C)cc(-c2cccnc2)c1C#N returned CYP2C19 activ 0.7, CYP2C9 act 0.3, CYP2C9 inh 72.6*, CYP2C19 inh 28.1 and PTK2B oligo ant -0.72.
Screening CCc1nc(N)c(C#N)c(-c2cccnc2)c1C returned CYP2C19 activ 1, CYP2C9 act 1.1, CYP2C9 inh -11.4, CYP2C19 inh 3.3 and PTK2B oligo ant -0.04.
`COC(=O)c1ccc(C)c(NC(=O)CCSc2ccccc2)c1` gave CYP2C19 activ 0.7, CYP2C9 act 0.4, CYP2C9 inh 55.4*, CYP2C19 inh 29.4 and PTK2B oligo ant -0.06.
`COC(=O)CNC(=O)CCCCC(=O)NCC(=O)OC` gave CYP2C19 activ 1.1, CYP2C9 act 1.1, CYP2C9 inh -13.6, CYP2C19 inh -13.6 and PTK2B oligo ant 0.99.
CC(=O)N1c2ccc3ccccc3c2C(C)CC12CCCCC2 (stereo unspecified) was read as CYP2C19 activ 0, CYP2C9 act 0.1, CYP2C9 inh 94.3*, CYP2C19 inh 98.4* and PTK2B oligo ant -1.92.
`O=C(CN1C(=O)NC2(CCOc3ccccc32)C1=O)Nc1ccc2c(c1)OCCO2` (stereo unspecified) gave CYP2C19 activ 1, CYP2C9 act 0.5, CYP2C9 inh 50.1*, CYP2C19 inh 3.8 and PTK2B oligo ant -0.41.
CCc1nc2sc3c(c2c(=O)n1N)CCC3 was read as CYP2C19 activ 0.8, CYP2C9 act 1, CYP2C9 inh 3.8, CYP2C19 inh 22.5 and PTK2B oligo ant -0.55.
NS(=O)(=O)c1ccc(CCNc2nc(CN3CCCCC3)nc3sc4c(c23)CCC4)cc1 was read as CYP2C19 activ 0.9, CYP2C9 act 0.9, CYP2C9 inh 12.0, CYP2C19 inh 6.3 and PTK2B oligo ant 1.17.
For COc1cc(Br)c(C(C)NC(=O)c2ccc(C)cc2)cc1OC (stereo unspecified) the results were CYP2C19 activ 0.7, CYP2C9 act 0.8, CYP2C9 inh 24.9, CYP2C19 inh 34.9 and PTK2B oligo ant -0.99.
Cc1cc(C)nc(NC(=O)C(C)C)n1 was read as CYP2C19 activ 1, CYP2C9 act 0.8, CYP2C9 inh 15.5, CYP2C19 inh -0.8 and PTK2B oligo ant -0.12.
`Cc1ccc(CNC(=O)Nc2cccs2)cc1` gave CYP2C19 activ 0.5, CYP2C9 act 0.9, CYP2C9 inh 10.0, CYP2C19 inh 51.3* and PTK2B oligo ant 0.35.
Cc1cc(SCC(=O)N2CCCC2)nc2ccccc12 was read as CYP2C19 activ 0.6, CYP2C9 act 1.7, CYP2C9 inh -66.4, CYP2C19 inh 41.2 and PTK2B oligo ant -0.13.
Screening O=C(NCC(=O)N(Cc1ccc(F)cc1)C(C(=O)NC1CCCC1)c1ccco1)c1ccco1 (stereo unspecified) returned CYP2C19 activ 0.5, CYP2C9 act 0.6, CYP2C9 inh 41.7, CYP2C19 inh 48.0 and PTK2B oligo ant 0.11.
`Cc1ccc(-c2noc(CCC(=O)N(C)c3ccccc3C)n2)cc1` gave CYP2C19 activ 0.2, CYP2C9 act 0.1, CYP2C9 inh 93.8*, CYP2C19 inh 81.5* and PTK2B oligo ant -1.16.
O=C(O)CCc1n[nH]c(=S)[nH]c1=O was read as CYP2C19 activ 1, CYP2C9 act 1.1, CYP2C9 inh -12.2 and CYP2C19 inh -2.1.
For Cc1ccc(S(=O)(=O)NCCSc2nnnn2-c2ccc(C(N)=O)cc2)cc1 the results were CYP2C19 activ 0.8, CYP2C9 act 0.6, CYP2C9 inh 36.3 and CYP2C19 inh 23.5.
Screening CCn1cc(CNC(=O)c2cc(-c3ccccc3OC)nc3ccccc23)c(C)n1 returned CYP2C19 activ 0.9, CYP2C9 act 0.7, CYP2C9 inh 31.7, CYP2C19 inh 9.1 and PTK2B oligo ant -0.2.
CSc1cccc(NC(=O)CSc2ccc(Cl)cc2)c1 was read as CYP2C19 activ 0.4, CYP2C9 act 1, CYP2C9 inh 4.6, CYP2C19 inh 60.6* and PTK2B oligo ant -0.7.
Screening CCSCc1nnc(SCC(=O)Nc2cccc(SC)c2)n1C returned CYP2C19 activ 0.1, CYP2C9 act 0.7, CYP2C9 inh 32.3, CYP2C19 inh 90.9* and PTK2B oligo ant 0.54.
CCCCC(=O)Nc1cccc(NC(=O)c2ccc(Br)o2)c1 was read as CYP2C19 activ 0.3, CYP2C9 act 0.1, CYP2C9 inh 92.8*, CYP2C19 inh 69.6* and PTK2B oligo ant -0.17.
`O=C(c1ccc(C#CC2(O)CCCCC2)cc1)N1CCN(C(c2ccccc2)c2ccccc2)CC1` gave CYP2C19 activ 0.6, CYP2C9 act 0.3, CYP2C9 inh 68.0*, CYP2C19 inh 38.7 and PTK2B oligo ant -1.39.
For Cc1cccc(C)c1NC(=O)C(NC=O)c1ccc(N(C)C)cc1 (stereo unspecified) the results were CYP2C19 activ 0.4, CYP2C9 act 0.4, CYP2C9 inh 60.0*, CYP2C19 inh 63.8* and PTK2B oligo ant 0.13.
CC(=O)c1cc2c(cc1NC(=O)CN1CCC(Cc3ccccc3)CC1)OCO2 was read as CYP2C19 activ 0.3, CYP2C9 act 0.1, CYP2C9 inh 86.7*, CYP2C19 inh 71.3* and PTK2B oligo ant -2.91.
For CCc1ccc(Cn2nnc(C(=O)Nc3ccc(OC)cc3OC)c2N)cc1 the results were CYP2C19 activ 1.1, CYP2C9 act 3.4*, CYP2C9 inh -237.8 and CYP2C19 inh -7.5.
N/C(CCCN1CCCCC1)=N/O was read as CYP2C19 activ 1, CYP2C9 act 1.1, CYP2C9 inh -14.1, CYP2C19 inh -4.5 and PTK2B oligo ant 0.69.
Screening Nc1nnc(SCC(=O)c2ccc3ccccc3c2)s1 returned CYP2C19 activ 0.2, CYP2C9 act 0.6, CYP2C9 inh 37.5 and CYP2C19 inh 77.7*.
For COc1ccc(NC(=O)CSc2nc3ccccc3c(=O)n2CCCN2CCCCC2)c(OC)c1 the results were CYP2C19 activ 0.4, CYP2C9 act 0.8, CYP2C9 inh 15.8, CYP2C19 inh 64.0* and PTK2B oligo ant 0.56.
COc1ccc(OCCSc2nnc(CCNC(=O)c3ccc(OC)cc3)n2C)cc1 was read as CYP2C19 activ 0.9, CYP2C9 act 0.8, CYP2C9 inh 24.4, CYP2C19 inh 11.1 and PTK2B oligo ant 1.7.
Screening CCOC(=O)N1CCN(C(=O)c2ccc(NC(=O)c3ccc(C)cc3)cc2)CC1 returned CYP2C19 activ 0.5, CYP2C9 act 0.3, CYP2C9 inh 70.4*, CYP2C19 inh 47.9 and PTK2B oligo ant -1.01.
